Sampled rows, rich in hits. Any-hit rate of the full collection: about 3.4%.
Tau fibril ThT – blocks human tau fibril formation measured by thioflavin T. P10636. recombinant tau K18 P301L, heparin-induced fibrillization, ThT fluorescence. Potency, µM (titrated, usually from 57.4 µM), for inactives: at the top dose activity, negative = inhibition, actives largely listed as inhibitors. 270,000 compounds, 2.1% hits. AID 1460; note: nearly all actives have a fitted effect of over 55% in size
Target sequence (P10636 561-689 P618L limits assumed): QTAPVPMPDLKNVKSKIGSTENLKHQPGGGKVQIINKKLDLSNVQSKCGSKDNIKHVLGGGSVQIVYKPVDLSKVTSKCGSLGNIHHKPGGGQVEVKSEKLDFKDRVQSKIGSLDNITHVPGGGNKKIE
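Tau K18 P301L fragment (15 uM unlabeled plus 0.24 uM Alexa 594-labeled) in 100 mM sodium acetate pH 7 with compound, fibrillization induced by 20 uM heparin for 6 hr at 37 C. Thioflavin T (30 uM) added, fluorescence read after 1 hr (ex 450, em 510 nm).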
JMJD2E inh – JMJD2E (human) inhibition; 230,000 compounds, 1.6% hits; B2RXH2; JMJD2E catalytic domain, FDH-coupled NADH fluorescence (FDH is formaldehyde dehydrogenase); Potency, µM (top dose mostly 57.1 µM), inactives show at the highest dose activity change, negative = inhibition, usual class: inhibitors; AID 2147; active = well fitted inhibition curve with a large enough effect, not every such curve was filed as active; inconclusive = small, poorly fitted or top-dose-only effect, or another doubt; inactive = no such curve, though single readings can be large or run the other way;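 note: 0% = wells with enzyme and -100% = buffer wells without enzyme; nearly all actives have a fitted effect of over 50% in size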
Tau FP inhib – blocks human tau fibril formation measured by polarization | Potency, µM (highest dose often 57.7 µM), for the others: at the top dose activity, negative = inhibition, most hits filed as inhibitors | P10636 | 280,000 compounds, 0.39% hits | K18 P301L tau heparin fibrillization, Alexa594 FP, 6 h; note: nearly all actives have a fitted effect of over 55% in size
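Steps: dispense K18 P301L tau (15 uM plus 0.24 uM Alexa 594 tracer, final) in pH 7 sodium acetate; add compound; add heparin (20 uM final); incubate 6 hr, 37 C; add ThT (30 uM final); after 1 hr ambient, read FP.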
RGS12 GoLoco inh – RGS12 GoLoco-Gai1 interaction inhibition; P63096; Gai1:RGS12 GoLoco peptide FP, rhodamine, 10 min; Potency, µM (doses to about 61.6 µM), inactives show at the highest dose activity, negative = inhibition, most hits filed as inhibitors; 230,000 compounds, 0.44% hits; active = well fitted inhibition curve with a large enough effect, not every such curve was filed as active; inactive = no such curve, though single readings can be large or run the other way; note: nearly all actives have a fitted effect of over 30% in size
Target sequence (P63096 whole entry, looked up): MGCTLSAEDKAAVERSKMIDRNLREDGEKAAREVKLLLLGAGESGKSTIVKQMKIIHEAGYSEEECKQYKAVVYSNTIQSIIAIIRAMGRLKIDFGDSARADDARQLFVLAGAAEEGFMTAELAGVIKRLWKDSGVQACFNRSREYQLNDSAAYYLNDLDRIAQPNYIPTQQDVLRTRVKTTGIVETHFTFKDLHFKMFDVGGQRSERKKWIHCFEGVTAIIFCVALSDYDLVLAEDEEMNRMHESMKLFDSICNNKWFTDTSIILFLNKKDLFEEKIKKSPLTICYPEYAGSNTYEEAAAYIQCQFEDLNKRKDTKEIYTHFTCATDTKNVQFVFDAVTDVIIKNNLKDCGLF
Tau fluor cs – counter-screen for tau fibril formation inhibitors; tau K18 P301L Alexa594 fluorescence, heparin fibrillization; Potency, µM (top dose mostly 57.7 µM), without a hit: top-dose activity change, negative = decrease; 280,000 compounds, 0.93% hits; AID 1463; note: nearly all actives have a fitted effect of over 55% in size
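Human tau K18 P301L (15 uM unlabeled, 0.24 uM Alexa 594-labeled) in 100 mM sodium acetate pH 7 with 20 uM heparin, 6 hr at 37 C. ThT 30 uM added, 1 hr ambient; Alexa 594 FP and total fluorescence read at 555/632 nm.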
Starred values were filed as active, the others as inactive; ? = inconclusive; nt = not tested or not shown; ! = not active in a repeat; [ ] = another dose, or the depositor's remark. Unless noted, calls come from the whole dose curve; as a rule, active = well fitted curve in the direction sought with a large enough effect; inconclusive = small, poorly fitted or top-dose-only effect, or another doubt; inactive = no such curve, though single readings can be large; an effect the other way counts as inactive or inconclusive. Unless noted, % is set by controls: 0 for no effect and ±100 for the full control effect; potency is the fitted concentration of half-maximal effect.

SMILES	Tau fibril ThT	JMJD2E inh	Tau FP inhib	RGS12 GoLoco inh	Tau fluor cs
CC1=NN(c2ccccc2)C(=O)/C1=C\c1ccc(Oc2ccc([N+](=O)[O-])cc2[N+](=O)[O-])cc1	14.1µM*	6.31µM*	?	0.8%	14.1µM*[quencher]
O=C1c2ccccc2C(=O)N1CCSc1n[nH]c(=S)s1	-14.3%	?	-11.1%	-29.4%	-7.8%
COc1ccc(NC(=O)Cn2c(=O)oc3cc(S(=O)(=O)NC4CCCC4)ccc32)cc1OC	-3.6%	nt	-9.9%	nt	-13.3%
Cc1cc2c(n1-c1ccc(C(=O)NCCc3ccc(Cl)cc3)cc1)CCC(C)C2 (stereo not drawn)	?	nt	?	nt	-12.3%
CCN(CC)c1ccc(NC(=O)CN2CCN(CC(=O)Nc3ccc(F)cc3)CC2)cc1	-6.2%	-9.2%	16.6%	-6.0%	-16.8%
[O-]/C(=C(\C(=S)Nc1ccc(SC(F)F)cc1)[n+]1cccc(CO)c1)c1ccc(Cl)s1	25.1µM*	-8.7%	-12.1%	28.2%	?
Cc1ccc(C(=O)n2nc(C)c(S(=O)(=O)N3CCCCCC3)c2C)cc1	?	nt	10.8%	nt	-8.8%
O=C(c1ccco1)N1CCC[C@@]2(CCN(C(c3ccccc3)c3ccccc3)C2)C1	nt	nt	nt	9.9%	nt
Cc1[nH][nH]c(=O)c1C(c1ccc(-c2cccc(C(=O)O)c2)o1)c1c(C)[nH][nH]c1=O	14.1µM*	26.3%	?	-10.6%	-25.7%
O=C(CCl)Nc1ccc(-c2ccccc2)cc1	-6.8%	-4.7%	7.9%	-1.5%	3.1%
CCc1ccc(CNC(=O)c2ccc(NC(=O)N3CCCCc4ccccc43)cc2)cc1	-2.5%	nt	6.4%	nt	-3.3%
COc1ccc(CCNC(=O)c2ccc(Cn3c(=O)c4cccn4c4cccnc43)cc2)cc1OC	-4.0%	nt	-0.2%	nt	0.2%
CN=c1scc(-c2cccs2)n1/N=C/c1ccc(O)c(O)c1O	12.6µM*	14.1µM*	?	36.0%	20µM*[quencher]
CCn1c(SCc2ccc(F)cc2Cl)nc(=O)c2c(C(=O)OC)cc(C3CC3)nc21	?	nt	-4.1%	nt	-6.8%
Cn1c(O)c(N=Nc2nc(-c3ccccc3)cs2)c2ccccc21	2µM*	-12.2%	-3.2%	16.4%	-21.2%
COc1ccc(-c2ccc(/C=C3/C(=N)N4C=CSC4=NC3=O)o2)c([N+](=O)[O-])c1	1.78µM*	?	-16.0%	39.9%	?
N[C@]1(C(=O)O)CCc2cc(P(=O)(O)O)ccc21	-5.3%	39.8µM*	0.8%	6.9%	-5.2%
C[C@@H]1O[C@@H](Oc2c(-c3cc(O)c(O)c(O)c3)oc3cc(O)cc(O)c3c2=O)[C@H](O)[C@H](O)[C@H]1O	?	2.24µM*	?	-2.4%	?
CCOC(=O)c1ccc(NC(=O)Nc2ccc(OC)c(OC)c2)cc1	?	11.9%	?	2.9%	12.6µM*[quencher]
Oc1[nH]c2ccc(Br)cc2c1N=NC(=S)Nc1ccc(F)cc1	nt	-11.9%	-2.6%[0.0958 µM]	1.7%	6.7%[0.0958 µM]
C/C(CC1CC(COCC(C)C)OC1=O)=N\Nc1nc(-c2ccccc2)cs1 (stereo not drawn)	17.8µM*	3.7%	-8.1%	39.4%	?
CCCCOc1cc(C(=O)NCCN(CC)CC)c2ccccc2n1	-4.9%	31.6µM*	5.5%	8.9%	-12.2%
C=CCN1C(=O)/C(=c2\sc3nc(=O)c(Cc4ccc(OC)c(OC)c4)nn3c2=O)c2ccccc21	28.2µM*	-2.8%	?	-4.5%	-29.9%
O=c1cc(-c2ccc(O)cc2)oc2cc(O)cc(O)c12	15.8µM*	11.2µM*!	?	17.8µM*!	?
O=C(N/N=C/c1cc(Cl)ccc1O)c1ccc(Br)cc1	-5.7%	?	8.1%	109.5%	-24.1%
SMILES	Tau fibril ThT	JMJD2E inh	Tau FP inhib	RGS12 GoLoco inh	Tau fluor cs
Cc1ccc(C(=O)Nc2ccccc2)cc1S(=O)(=O)Nc1ccccc1	-6.5%	nt	?	nt	?
[O-]/C(=C(\C(=S)Nc1cccc2ccccc12)[n+]1cccc(CO)c1)c1ccc(Cl)s1	14.1µM*	12.6µM*	?	15.0%	?
CSC1=NSC2=NC(=O)/C(=C\c3cccs3)C(=N)N12	14.1µM*	-5.0%	12.3%	6.9%	-7.0%
CCc1ccc(-n2nc(C)c3c(C(=O)Nc4ccc(Cl)cc4)cc(C)nc32)cc1	-6.8%	nt	-14.7%	nt	-25.4%
Fc1c(F)c(F)c(/C=N/NC(=S)Nc2cccnc2)c(F)c1F	-16.0%	0.7%	-5.5%	25.6%	-12.2%
O=C(N/N=C/c1ccc(O)c(O)c1)c1cccc(S(=O)(=O)N2CCCCC2)c1	-14.9%	15.8µM*	3.9%	3.5%	-19.1%
Cc1ccc(S(=O)(=O)c2c(Nc3cc(F)ccc3F)sc(C(=O)c3ccc(F)cc3)c2N)cc1	-1.8%	nt	?	nt	-17.7%
COc1ccc(NC(=O)CCCN2C(=O)/C(=C\c3ccco3)SC2=S)cc1	15.8µM*	-29.3%	?	61.9%	?
CCCOC(=O)c1ccc(Oc2cn[nH]c2-c2ccc(OC)cc2O)cc1	?	-1.7%	?	0.5%	11.2µM*[quencher]
O=c1[nH][nH]c(-c2ccccc2O)c1C(C[N+](=O)[O-])c1cccc(Cl)c1 (stereo not drawn)	25.1µM*	-0.6%	-13.9%	0.3%	?
CCOC(=O)c1c(-c2cccs2)csc1NC(=O)c1ccncc1	-9.6%	-17.0%	-4.9%	-3.4%	-9.7%
CCOC(=O)c1ccc(COC(=O)c2ccc3c(c2)-c2ccccc2C3=O)cc1	?	6.4%	1.8%	8.6%	-25.1%
COc1ccc2[nH]cc(/C=N/NS(=O)(=O)c3ccc(C)cc3)c2c1	?	0.6%	15.3%	-3.3%	12.6µM*[quencher]
CC(=O)c1ccc(NS(=O)(=O)c2ccc3[nH]c(=O)[nH]c3c2)cc1	?	nt	-0.1%	nt	-19.6%
O=c1oc2ccccc2c2oc3cc(O)c(O)cc3c12	?	28.2µM*	?	-2.5%	?
O=C(Nc1ccc(Nc2ccncc2)cc1)c1ccc([N+](=O)[O-])cc1	?	-2.3%	7.4%	13.2%	-12.8%
COc1cc(/C=C/C(=O)c2ccc(Cl)s2)cc(OC)c1O	14.1µM*	-12.7%	5.3%	50.8%	?
CCOC(=O)c1c(C)[nH]c(C2=NNC(=Nc3ccc(OCC)cc3)SC2)c1C	14.1µM*	-22.2%	?	8.6%	?
CS(=O)(=O)N1CCC2(CCCN(C(c3ccccc3)c3ccccc3)C2)CC1	nt	nt	nt	3.6%	nt
CCc1nc2ccc(C(=O)NCCc3ccc(OC)c(OC)c3)cc2nc1CC	?	nt	-6.9%	nt	-16.0%
CC(C)NC(=O)c1cnc2sc(N3CCCCCC3)nn2c1=O	1.6%	nt	-1.2%	nt	1.6%
Cc1ccc(/C=C2/NC(=O)N(Cc3ccc(Br)cc3)C2=O)o1	?	?	-11.1%	-9.5%	-14.4%
N=C1/C(=C/c2cccs2)C(=O)N=C2SN=C(SCc3ccccc3)N12	17.8µM*	2.9%	2.8%	9.4%	?
CC(C)c1ccc(/C=C2\SC(N3CCCC3)=NC2=O)cc1	-13.7%	-0.5%	14.9%	-5.6%	2.3%

Bioassay records from PubChem.
